DRD3 antagonist: blocks the human D3 dopamine receptor | D3R cells, DiscoveRx beta-arrestin luminescence, antagonist mode; hits give low values | max response, negative = inhibition, % | actives 2.5% (n = 360,000) | AID 652054 | P35462; in the data active means max response below about -50%; inconclusive means no clear call, values can overlap the other calls; further: on the % scale 0 is the no-effect control and ±100 the full control effect
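Cells expressing the human receptor were seeded at 1500 cells/well, incubated overnight at 37 degrees C in 5% CO2, then exposed to library compounds with dopamine controls for 90 minutes at 37 degrees C before luminescent detection.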
D3 ag: activates the human D3 dopamine receptor; max activation, %; D3R DiscoveRx beta-arrestin cells, luminescence, 90 min; AID 652048; P35462; actives 0.58% (n = 410,000); in the data active means max activation above about 30%; further: 0% is about no effect
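Agonist-mode cell screen: cells plated at 1500/well and incubated overnight at 37 °C, then exposed to library compounds for 90 min at 37 °C. Detection reagent was added for 30–60 min at room temperature, and luminescence was read.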
B2AR arrestin: recruits beta-arrestin to the human beta2-adrenergic receptor; P07550; beta-arrestin recruitment to beta2AR, cell-based reporter; Potency, µM (series often up to 46.1 µM), for the others: at the top dose activation, actives largely listed as activators; actives 0.02% (n = 330,000);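 further: potency means the concentration at half of the fitted maximal effect; 0% = DMSO controls and full agonism = EC100 isoproterenol or metaproterenol; nearly all actives have a fitted effect of over 65% in size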
Target sequence (P07550 whole entry, looked up): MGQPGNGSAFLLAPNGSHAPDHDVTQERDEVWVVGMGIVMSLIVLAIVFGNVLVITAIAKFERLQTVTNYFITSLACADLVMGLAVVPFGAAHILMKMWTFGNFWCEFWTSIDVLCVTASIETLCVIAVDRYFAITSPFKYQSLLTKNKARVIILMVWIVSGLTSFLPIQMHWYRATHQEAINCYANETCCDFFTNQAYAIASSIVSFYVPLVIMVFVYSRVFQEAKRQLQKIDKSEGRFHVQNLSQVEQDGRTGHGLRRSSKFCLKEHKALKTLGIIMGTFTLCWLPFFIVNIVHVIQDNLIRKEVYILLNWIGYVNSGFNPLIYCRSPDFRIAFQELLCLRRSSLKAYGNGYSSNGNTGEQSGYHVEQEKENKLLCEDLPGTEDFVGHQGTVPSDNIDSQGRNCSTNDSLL
Integrin act MD: integrin-mediated muscular dystrophy alleviation activation; alpha7betagal myoblasts, beta-gal FDG fluorescence, 48 h; Potency, µM (titrated, usually from 38.3 µM), for the others: top-dose activation, actives largely listed as activators; AID 624291; actives 0.064% (n = 350,000);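 further: potency means the concentration at half of the fitted maximal effect; 100% = response of the positive control SU9516; nearly all actives have a fitted effect of over 60% in size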
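alpha7betagal+/- myoblasts (passage 13, 250/well) treated 48 h at 37C with compounds at 1:260 dilution of DMSO stock. Lysed, then beta-galactosidase activity read as FDG fluorescence (ex 480/em 540) after 30 min, with pre-read for autofluorescence.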
mIDH1 inhibitor: inhibitors of human mutant IDH1 R132H; O75874; IDH1-R132H enzyme, NADPH consumption, diaphorase/resazurin fluorescence; Potency, µM (series often up to 76.6 µM), for inactives: top-dose activity change, negative = inhibition, actives largely listed as inhibitors; actives 0.093% (n = 390,000); AID 602179; further: potency means the concentration at half of the fitted maximal effect; on the % scale 0 is the no-effect control and ±100 the full control effect; nearly all actives have a fitted effect of over 65% in size
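IDH1-R132H (0.5 ug/mL dispensed) in pH 7.5 Tris buffer was preincubated 30 min with compound, then given a substrate mix of 0.016 mM NADPH and 2 mM alpha-KG for 80 min at room temperature; remaining NADPH was read by diaphorase/resazurin fluorescence.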
* hit, by the source's call; ? = inconclusive; · = not tested or not shown; [ ] = remark or other dose. A selection: hits, their analogues and other compounds. The true share with any hit is near 2.9%. Unless noted, the call rests on the fitted dose curve; in most records, active means well fitted curve in the direction sought with a large enough effect; inconclusive means small, poorly fitted or top-dose-only effect, or another doubt; inactive means no such curve, though single readings can be large; an effect the other way counts as inactive or inconclusive.

SMILES	DRD3 antagonist	D3 ag	B2AR arrestin	Integrin act MD	mIDH1 inhibitor
Cc1cc(=O)c(C(=O)O)cn1Nc1ccc(Cl)cc1	-53*	2	0%	-10%	7%
O=[N+]([O-])c1cc(S(=O)(=O)N2CCCCCC2)ccc1F	-9	4	0%	-49%	46µM*
CCc1cccc2c1Sc1ccccc1CC2N1CCNCC1 (configuration not stated)	-63*	-24	·	-66%	21%
COc1cc2c(cc1OC)CN(Cc1cc(=O)oc3cc(C)c(C)cc13)CC2	5	42*	0%	39%	3%
CN1C[C@H](C(=O)N[C@]2(C)O[C@@]3(O)[C@@H]4CCCN4C(=O)[C@H](Cc4ccccc4)N3C2=O)C[C@@H]2c3cccc4[nH]cc(c34)C[C@H]21	·	2	·	·	·
Cn1c(C=O)c(C#Cc2ccccc2)c2ccccc21	66	39*	-1%	-52%	0%
O=[N+]([O-])c1ccccc1/C=N/N1CCN(Cc2ccccc2)CC1	-67*	-17	-1%	0%	10%
OC1(c2cccc(C(F)(F)F)c2)CCN(Cc2nnnn2Cc2ccccc2)CC1	5	6	0%	?	3%
CN1CCN(c2ccc(NC(=O)c3ccc(C#N)cc3F)cc2Cl)CC1	-57*	-5	0%	?	-5%
COC(=O)c1c(-c2ccc(SC)cc2)sc2ccccc12	42	56*	-1%	-15%	0%
CCOC(=O)c1c(C)c(-c2ccccc2)n(CC(=O)NCCc2cccc(C)c2)c1C	·	3	·	·	-7%
COc1ccc(-c2cn(Cc3ccc(C(=O)c4ccccc4)cc3)nn2)cc1	-16	0	0%	-30%	2%[38.3 µM]
CC(C(=O)NCC1CCCCC1)N1CCN(S(=O)(=O)/C=C/c2ccccc2)CC1 (configuration not stated)	-10	-2	5%	36%	2%
Cc1ccc(C)n1CCN1CCN(C(=O)c2ccc(Cl)cc2)CC1	-78*	-13	8%	-9%	3%
CC1(OC(=O)C2CCCC2)C(=O)C=C2C=C(c3ccsc3)N(C3CC3)C=C2C1=O (configuration not stated)	-64*	0	0%	0%	9%
COc1ccc(C2CC(=O)c3cc(-c4nc(-c5cccc([N+](=O)[O-])c5)cs4)c(=O)n(-c4ccccc4C)c3C2)cc1 (configuration not stated)	·	-12	·	·	4%
COc1ccc(CC(N)c2csc(NC(=O)Nc3ccccc3Cc3ccccc3)n2)cc1 (configuration not stated)	?	-12	·	·	·
COc1ccc(C(=O)NCCn2cc(SCC(=O)NCc3ccco3)c3ccccc32)cc1	-69*	4	0%	-25%	13%
O=C(CN(c1ccc(Cl)c(C(F)(F)F)c1)S(=O)(=O)c1ccccc1)N/N=C/c1cccc2c1OCCO2	-63*	-9	0%	-34%	-1%
O=C(NCCN1CCC(n2c(=O)[nH]c3ccccc32)CC1)c1ccc(OC(F)(F)F)cc1	-86*	-12	·	·	·
O=S(=O)(NCCc1csc2nc(-c3ccc(Cl)cc3)nn12)c1ccc2c(c1)OCCO2	·	0	·	·	6%
O=C(NCCN1CCN(c2ccccc2)CC1)C1CCN(S(=O)(=O)c2cccc3nsnc23)CC1	-16	94*	0%	0%	-3%
COc1ccc(NC(=O)CN2CCN(c3ccccc3F)CC2)cc1	-87*	-11	-2%	3%	3%
CCN1CCN(C(CCc2ccccc2)C(=O)NC2CCCCC2)CC1 (configuration not stated)	-73*	-14	·	·	·
NC(c1csc(NC(=O)Nc2ccccc2Cl)n1)C1CCCCC1 (configuration not stated)	-28	58*	·	·	·
SMILES	DRD3 antagonist	D3 ag	B2AR arrestin	Integrin act MD	mIDH1 inhibitor
Cc1cccc(N2CCN(CC3CCCCC3)CC2)c1C	-97*	-24	-1%	-21%	-1%
COC(=O)c1ccc(CN2CCCCC2)cc1	-56*	-24	-1%	15%	5%
CCOC(=O)CSc1nnc(NCC(=O)OC)c(=O)[nH]1	-56*	-14	0%	-5%	1%
CCCC(=O)NC(c1ccccc1)c1ccc2cccnc2c1O (configuration not stated)	?	31*	8%	-24%	-12%
COc1ccc(OC)c(CN2CCN(c3ccccc3OC)CC2)c1	-92*	-55	0%	7%	11%
Cc1cc(/C=C\c2ccc3cc(N(C)C)ccc3[n+]2C)c(C)n1-c1ccccc1	-61*	-42	0%	·	-17%
Cn1c(C(=O)NCCCN2CCOCC2)cc2c(=O)n(C)c3ccccc3c21	15	-2	0%	10%	8%
Cc1ccc2c(c1)N(C(=O)CCC(=O)NCc1cccc(F)c1)CC(C)O2 (configuration not stated)	·	-13	·	·	-1%
O=C(CNC(=O)c1ccccc1Br)N/N=C\c1cc([N+](=O)[O-])cc(Br)c1O	-76*	-27	0%	-11%	-1%
COc1ccc(C(=O)NCCn2cc(SCC(=O)NCC3CCCO3)c3ccccc32)cc1 (configuration not stated)	24	0	-2%	11%	-16%
COC(=O)c1cc(NC(=O)c2sc3ncn(Cc4cccc(F)c4)c(=O)c3c2C)cc(C(=O)OC)c1	·	9	·	·	0%
COc1cc([C@@H]2[C@H]3CNCC=C3C(C#N)=C(N)C2(C#N)C#N)ccc1OC(C)C	2	3	0%	-31%	?
OCC1(CCc2ccccc2)CCCN(CCCC(F)(F)F)C1 (configuration not stated)	?	-18	0%	?	-7%
COc1ccc(N2CCN(CCOc3ccc4c(C)cc(=O)oc4c3)CC2)cc1	-51*	-17	?	16%	-1%
CC(Oc1ccccc1)C(=O)Nc1ccc(C(=O)OCc2cc(=O)n3nc(C(C)C)sc3n2)cc1 (configuration not stated)	·	1	·	·	-11%
CCOC(=O)Cc1csc(NC(=O)c2ccc(S(=O)(=O)N3CCCCC3)cc2)n1	14	36*	0%	-12%	-3%
Oc1ccc(NCc2cccs2)cc1	-27	-4	13µM*	-49%	9%
COc1ccc(NC(=O)C2CCN(Cc3cnn(-c4ccccc4)c3-n3cccc3)CC2)cc1OC	-73*	-16	·	-25%	2%
CCOC(=O)c1c(/N=C/C2=C(O)CC(C)(C)CC2=O)sc(C(C)=O)c1C	-8	2	0%	26%	1%
Cc1noc(C)c1S(=O)(=O)Nc1ccc(C(=O)Nc2ccc(C(C)C)cc2)cc1	·	-3	·	·	-5%
COCCCn1c(SCc2cccc(C(F)(F)F)c2)nc2cc(OC)c(OC)cc2c1=N	41	-7	-1%	0%	3%
O=c1cc(-c2ccccc2)n(S(=O)(=O)c2ccccc2)o1	?	-3	0%	22%	3%
CC(C)C[C@@H](C)C(=O)N(Cc1ccccc1)c1ccccc1	?	-1	0%	-15%	12%

Source: PubChem BioAssay (National Center for Advancing Translational Sciences (NCATS))
